Source: PubChem
An excerpt weighted towards active compounds, which were near 1.4% of everything screened.
IDE cell inh = inhibitors of human insulin-degrading enzyme in cells; P14735; HEK cells, FAbetaB cleavage, fluorescence polarization; inhibition, % at 5.59 µM; 320,000 compounds, 0.41% hits; AID 434962;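 active = percent inhibition above the average of all tested compounds plus 3 SD, set per screening campaign, cut at about 16% in these data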;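 also: IDE supplied by intact live HEK cells; FP after avidin binding of uncleaved biotin substrate so inhibition keeps polarization high; 0% = DMSO wells and 100% = 60 µM reference IDE inhibitor Ii1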
TPT1 inh = inhibitors of Candida albicans tRNA 2'-phosphotransferase TPT1; inhibition, % at 5 µM; AID 1962; 300,000 compounds, 0.81% hits; recombinant caTPT1, FP RNA substrate dephosphorylation;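 active = inhibition above the mean of all tested compounds plus 3 SD, set per screening campaign, cut at about 24% in these data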;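 also: plate controls were DMSO alone for no effect and ferristatin control at 100 nM for full effect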
IDE cell activ = IDE (human) activation, cell-based; P14735; HEK cells, FAbeta-B cleavage, fluorescence polarization; 0% vehicle, 100% cell-free pure enzyme wells; activation, % at 5.96 µM; 340,000 compounds, 0.073% hits; AID 493087;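 active = activation above the mean of all tested compounds plus 3 SD, set per screening campaign, cut at about 17% in these data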
HNF4A DNA FP = change in binding of human HNF4 alpha to DNA | P41235 | HNF4a-FITC DNA binding, fluorescence polarization, 1 h | activity change, % at 10 µM | 360,000 compounds, 0.3% hits; in the data active = activity change above about 30%, passing the limit was not always enough
CRFR2-BP ag = CRF-BP/CRF-R2 complex agonism; HEK293 CRF-R2/CRF-BP, calcium dye fluorescence (FLIPR); percent of saturating CRF peptide response; activation, % at 13.2 µM; 350,000 compounds, 0.46% hits; AID 588473;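 active = activation of at least 50%, plus an integration ratio under a set limit after plate pattern correction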;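 also: plate controls were neutral control wells without compound for no effect and CRF at EC100 for full effect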
caTPT1 confirm = confirmation of Candida albicans TPT1 inhibitors; shares compounds with TPT1 inh; recombinant caTPT1, fluorescence polarization, RNase T1 coupled; inhibition, % at 5 µM; 2,400 compounds, 74% hits; AID 2149;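 active = inhibition above the primary screen limit, the mean inhibition of all tested compounds plus 3 SD, cut at about 25% in these data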
RNase T1 counter = RNase T1 inhibition in TPT1 counter-screen; shares compounds with TPT1 inh; RNase T1 cleavage, fluorescence polarization, 1536-well; inhibition, % at 5 µM; 2,400 compounds, 83% hits; AID 2153;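 active = inhibition above the solvent-only control well mean plus 3 SD, limit set per screening run, cut at about 23% in these data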;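 also: plate controls were DMSO wells with enzyme for no effect and wells without RNase T1 for full effect; inhibitors block cleavage so intact labeled substrate keeps polarization high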
* hit, by the source's call; x = no result given.

SMILES	IDE cell inh	TPT1 inh	IDE cell activ	HNF4A DNA FP	CRFR2-BP ag	caTPT1 confirm	RNase T1 counter
C/C(=N\NC(=O)CCc1ccc(S(=O)(=O)N2CCOCC2)cc1)c1ccc(Br)cc1	-2	-3	-5	2	-5	x	x
COc1ccccc1COC(=O)N/C=C/c1ccco1	2	42*	2	17	10	20	25*
CC(C)C(C(=O)O)N1C(=O)/C(=C/c2cccn2C)SC1=S (configuration not stated)	7	106*	-11	88*	7	125*	134*
CC(=O)c1c(C)[nH]c(C(=O)Nc2ccc(Cl)c(S(=O)(=O)N(C)C)c2)c1C	1	1	-1	1	-1	x	x
O=C(CC[C@H]1O[C@@H](n2cnc3c(NC(=O)c4ccccc4)ncnc32)[C@H](O)[C@@H]1O)NCc1nc2ccccc2[nH]1	x	x	x	3	x	x	x
CCN(CCCNC(=O)c1nn(C)c2c1CS(=O)(=O)c1ccccc1-2)Cc1ccccc1	-2	-1	7	-2	1	x	x
Cn1cccc1/C=C1\SC(=S)N(Nc2ccccc2)C1=O	3	42*	-7	58*	3	72*	87*
Cc1ccc(C(=O)Nn2c(O)c(C=C3N=c4ccccc4=N3)sc2=S)cc1	11	6	-7	-4	8	x	x
COc1ccccc1C=C1SC(=S)NC1=O	x	x	5	6	2	x	x
COc1cc(/C=C2/SC(=O)NC2=O)ccc1OC(=O)c1ccco1	-4	-1	1	2	-2	x	x
S=C(NCCc1ccccc1)Nc1ccc(N2CCCCC2)cc1	-4	0	1	4	-2	x	x
Cc1sc2nc(COC(=O)c3cccc(S(=O)(=O)N(C)c4ccccc4)c3)[nH]c(=O)c2c1C	6	52*	-10	20	17	45*	55*
COc1ccc(/C=C2\SC(=S)N(CCCC(=O)Nc3ccccn3)C2=O)cc1OC	2	32*	-3	16	18	53*	64*
COc1ccc(OC)c(NC(=O)CCNC(=O)N2CC(=O)Nc3ccccc32)c1	x	x	x	-1	0	x	x
CC(C)c1ccc2c(c1)C1Cc3ccccc3C1N2 (configuration not stated)	2	29*	5	0	2	13	22*
Cc1ccc2nc(CSc3nnc(Cc4cccs4)n3C3CCCCC3)cc(=O)n2c1	0	-1	-4	-2	-1	x	x
Cc1ccsc1C1Nc2ccccc2C(=O)N1O (configuration not stated)	1	0	0	2	-3	x	x
CC1=NN(c2ccccc2)C(=O)C1C=Nc1ccc(N(C)C)cc1 (configuration not stated)	3	42*	x	3	11	67*	77*
OC1CCCN(CC(O)COC(c2ccccc2)c2ccccc2)C1 (configuration not stated)	5	29*	-3	-1	2	1	2
O=c1oc2c(O)c(O)cc3c(=O)oc4c(O)c(O)cc1c4c23	-6	81*	6	-91	-2	92*	17
CCOC(=O)c1ccc(NCn2c(=O)oc3ccccc32)cc1	1	31*	-1	22	62*	44*	57*
COc1cc2sc3cc(NCCCN4CCOCC4)ccc3c(=O)c2cc1OC	8	x	-5	4	-6	x	x
Oc1ccc(N=Nc2nc(-c3ccccc3)c(-c3ccccc3)[nH]2)cc1	3	31*	-2	30	-1	42*	55*
COc1cc(/C=C2/SC(=S)N(Cc3ccccc3)C2=O)cc(Cl)c1O	86*	37*	-118	103	171*	4	22*
CC(C)OC(=O)c1nn2c(C(F)(F)F)cc(-c3ccco3)nc2c1Cl	6	5	2	65*	4	x	x
CCCCCN1C(=O)/C(=C/c2c(N3CCc4ccccc4C3)nc3ccccn3c2=O)SC1=S	3	82*	2	98	3	x	x
COC(=O)/C=C/C(=O)N1CCN(c2cccc(Cl)c2)CC1	1	48*	x	x	x	3	8
COc1cccc(/C=C(\C#N)c2nc3ccccc3[nH]2)c1OCC(=O)O	0	7	3	13	2	x	x
